Assay results from PubChem BioAssay (NCI).
This is part of a sample that, as a whole, favours compounds with a hit. Of some 83,000 tested, about 20% had one in any assay.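 The test compound was applied at a single concentration to cells in 96-well plates for 48 hours, and percent growth was recorded.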 A number with no mark means an inactive call. Active and inactive are the calls of the source. Rule for the calls: active = growth percent below 10; inactive = the rest.

Legend:
Test in all cases: NCI-60 one-dose screen, 48 h (100 = growth as untreated, 0 = no growth, -100 = all killed)
Conditions in all cases: 10 µM unless noted
DU-145 prostate = test system: DU-145 prostate
K-562 leukemia = test system: K-562 leukemia
MALME-3M melanoma = test system: MALME-3M melanoma
MDA-MB-231 breast = test system: MDA-MB-231 breast
RXF 393 renal = test system: RXF 393 renal
SF-268 CNS = test system: SF-268 CNS
SF-295 CNS = test system: SF-295 CNS
SF-539 CNS = test system: SF-539 CNS
UACC-257 melanoma = test system: UACC-257 melanoma
M14 melanoma = test system: M14 melanoma

SMILES	growth (DU-145 prostate)	growth (K-562 leukemia)	growth (MALME-3M melanoma)	growth (MDA-MB-231 breast)	growth (RXF 393 renal)	growth (SF-268 CNS)	growth (SF-295 CNS)	growth (SF-539 CNS)	growth (UACC-257 melanoma)	growth (M14 melanoma)
COc1cc(C2CC(c3cc(OC)c(OC)c(OC)c3)=Nc3c(N)nc(N)nc3N2)ccc1Oc1nc(NCCO)nc(N2CCOCC2)n1 (configuration not stated)	114%	91.1%	98.5%	102%	105%	93.8%	101%	97.5%	105%	–
COc1ccc2c(c1)c(/C=N/Nc1ccc3ccccc3n1)cn2C	36.2%	-40.1% (active)	12.6%	-23.1% (active)	33.4%	37.2%	-60.4% (active)	-36.2% (active)	61.7%	-6.98% (active)
Nc1nnc(-c2c[nH]c3ccc(Br)cc23)c(-c2c[nH]c3ncc(Br)cc23)n1	55.7%	18.8%	39.2%	45.8%	2.79% (active)	47.7%	41.2%	41.5%	59.5%	–
Brc1ccc(N/N=C/c2c[nH]c3ccc(Br)cc23)nc1	15.6%	-33.1% (active)	-57.4% (active)	-63.5% (active)	-22.9% (active)	10.5%	-78.3% (active)	-41.5% (active)	7.1% (active)	–
COc1ccc(/C=N/NC(=O)Cn2nc(Cc3ccc(OC)cc3)c3onc(C)c3c2=O)cc1	64%	53.9%	50.8%	57.8%	2.21% (active)	65.4%	48.2%	47.6%	77%	–
CN(C)c1nc(NCCNS(=O)(=O)c2ccc(C(=O)/C=C/c3ccc(C(F)(F)F)cc3)cc2)nc(Nc2ccc(F)cc2)n1	6.99% (active)	-1.07% (active)	-2.41% (active)	-74.2% (active)	-81.4% (active)	21.6%	-14.6% (active)	-97.5% (active)	23.7%	–
N/C(=N\c1nc2ccccc2s1)NC(=O)Nc1c(Cl)cccc1Cl	55.1%	19.6%	44%	28.9%	80.8%	42.2%	28.2%	30.8%	75.4%	–
COc1cc(-c2nc3cc(Cl)c(Cl)cc3[nH]2)ccc1OCc1nnc(-c2cccs2)o1	34.7%	54%	18.1%	17.9%	-2.12% (active)	68.5%	31.9%	104%	61.2%	–
CCCSc1nc(Nc2ccc(S(N)(=O)=O)cc2)c(C#N)c(-c2cc(OC)c(OC)c(OC)c2)n1	26.2%	2.89% (active)	-2.83% (active)	43.9%	-2.49% (active)	45.2%	14.1%	37%	42%	–
O=c1[nH]c2ccccc2cc1CSc1nccc(-c2ccc3ccccc3c2)n1	81%	10.1%	86.3%	58.2%	59.1%	85.4%	70.8%	71.2%	99.3%	56.1%
COc1ccc(C2CC(c3ccc(S(=O)(=O)NCCNc4nc(Nc5ccc(F)cc5)nc(N(C)C)n4)cc3)=Nc3c(N)nc(N)nc3N2)cc1 (configuration not stated)	102%	35.6%	106%	64.2%	53.3%	73.8%	94.8%	75.4%	100%	81.9%
COc1ccc(C(=O)/C=C/c2ccc(OCc3ccc(F)cc3)c(OC)c2)cc1OC	1.63% (active)	7.71% (active)	61.4%	11.1%	18.7%	24.3%	15.6%	-38.6% (active)	33.6%	38.1%
S=C(Nc1ccccc1)Nc1ccc(OCc2nc3ccccc3[nH]2)cc1	43.8%	15%	51.6%	37%	75.1%	24.1%	24.2%	30.7%	48.2%	36.9%
COC1=C[C@]23CCC(=O)N2CCc2cc4c(cc2[C@@H]3[C@@H]1OC(=O)[C@H](C)O)OCO4	31.7%	7.08% (active)	-28.6% (active)	61.8%	5.61% (active)	66.2%	29.7%	-34.5% (active)	27.9%	10.4%
CCN1C(=O)N(CC)C2NNC(Sc3c(C(=O)O)c4ccccc4n(C4CCCC4)c3=O)=NC21 (configuration not stated)	2.94% (active)	13.9%	72.4%	12.3%	50.2%	39.2%	8% (active)	-24.7% (active)	58.7%	-7.72% (active)
Cc1ccc(NC(=O)[C@]23CCC(C)(C)CC2C2=CCC4[C@@]5(C)C[C@@H](O)[C@H](O)[C@@](C)(CO)C5CC[C@@]4(C)[C@]2(C)CC3)cc1 (some centres not stated)	45.6%	11.6%	49.5%	-8.63% (active)	-38.6% (active)	48.5%	21.8%	28.1%	39.8%	38.3%
C#CCOc1cc(N(CC)CC)ccc1C(C(=O)NC(C)(C)C)N(C(=O)C1CCc2cc(F)ccc2O1)c1ccccc1F (configuration not stated)	58.4%	17%	57.7%	53.4%	40.4%	38.4%	19.9%	50.7%	30.2%	39%
O=C(c1ccccc1)c1ccc2nc(-c3cccc(Cl)c3)[nH]c2c1	115%	98.1%	111%	102%	115%	106%	116%	94.9%	100%	108%
COc1cc2oc(-c3cccc(C(=O)Nc4ccc(Cl)cc4)c3)cc(=O)c2c(OCCNC(=O)[C@@H](N)CCC(=O)O)c1OC	86.9%	32.2%	76.1%	30.5%	9.77% (active)	94.7%	86.4%	75.4%	100%	16.7%
Cn1cc(-c2cc3nc(-c4c[nH]c5ccc(Br)cc45)cc(N)n3n2)c2ccccc21	-85.7% (active)	0.783% (active)	-73.4% (active)	-63.2% (active)	-89.4% (active)	-32.7% (active)	-81.8% (active)	-89.7% (active)	-84.6% (active)	-85.5% (active)
COc1cc2c3c(n(CCCN4CCC[C@@H]4CO)c(=O)c2cc1OC)-c1cc2c(cc1C3=O)OCO2	-100% (active)	2.24% (active)	-85.6% (active)	-93.3% (active)	-66.5% (active)	-60.8% (active)	-86% (active)	-98.2% (active)	71.2%	-85.9% (active)
CC1[C@H]2[C@H](C[C@H]3[C@@H]4CC=C5c6sc(Nc7ccccc7F)nc6CC[C@]5(C)[C@H]4CC[C@@]32C)O[C@]12CC[C@@H](C)CO2 (some centres not stated)	-48.6% (active)	1.23% (active)	-73.9% (active)	-57.5% (active)	-88.7% (active)	-53.5% (active)	-75.5% (active)	-87.9% (active)	-85.1% (active)	-87.8% (active)
O=c1oc2ccc(Br)cc2cc1C1=CSc2nc3sc4c(c3c(=O)n2N=C1)CCCC4	107%	97.1%	89%	88.2%	167%	101%	101%	100%	90.9%	92.4%
COc1cc2oc(-c3cccc(NC(=O)[C@H](Cc4ccccc4)NC(=O)OC(C)(C)C)c3)cc(=O)c2c(OC)c1OC	35.7%	23%	35%	42.7%	31%	62%	36.8%	43.1%	75.5%	51.7%
Cn1cc(-c2nnc(N)nc2-c2c[nH]c3ccc(Br)cc23)c2cc(Br)cnc21	75.8%	26.7%	69%	55.8%	17.1%	71.3%	63.5%	63.6%	83.4%	57.2%
O=c1oc2ccccc2cc1-c1csc(N2N=C(c3ccccc3)CC2c2ccc(N3CCOCC3)cc2)n1 (configuration not stated)	113%	107%	116%	90.3%	112%	127%	105%	100%	119%	103%
